# Screens: PubChem, National Center for Advancing Translational Sciences (NCATS)
# Shiga toxin inh = inhibitors of Shiga toxin in Vero cells. actives 9.2% (n = 290,000). AID 2315. Vero cells, Shiga toxin protein synthesis inhibition reporter. inhibition, % at 38.7 µM; in the data active = inhibition mostly above about 28%, no sharp cut-off; inactive = mostly below about 43%; also: 0% is about no effect
# CHX counter = affects cycloheximide protein synthesis inhibition readout, counter-screen. actives 12% (n = 300,000). cell reporter, cycloheximide protein synthesis inhibition counterscreen. max response, %; in the data active = max response mostly above about 13%, no sharp cut-off; inactive = mostly below about 14%; also: read at 38.3 µM for the half of the compounds with a filed dose; 0% is about no effect
# Pf growth 96h = P. falciparum growth inhibition at 96 hours; P. falciparum luciferase reporter growth, 96 h; Potency, µM (series often up to 28.7 µM), for the others: top-dose activity change, negative = inhibition, hits mostly inhibitors; actives 6.9% (n = 320,000); AID 504834; also: potency is read from the fitted curve at half-maximal effect; % is scaled to controls: 0 for no effect and ±100 for the full control effect
#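 Parasite growth measured via integrated firefly luciferase reporter in P. falciparum. Infected erythrocytes at 2% hematocrit, 0.05% parasitemia final were treated 96 hours at 37 C under 5% CO2, and luminescence was read.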
# Pf growth 48h = P. falciparum growth inhibition at 48 hours (one generation) | AID 504832 | actives 5.9% (n = 310,000) | Potency, µM (highest dose often 28.7 µM), for the others: top-dose activity change, negative = inhibition, most hits filed as inhibitors | P. falciparum luciferase growth in erythrocytes, 48 h; also: potency is read from the fitted curve at half-maximal effect; % is scaled to controls: 0 for no effect and ±100 for the full control effect
#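 A one-generation exposure of luciferase-tagged malaria parasites in RPMI 1640/Albumax erythrocyte culture, 37 C and 5% CO2. Inhibition is inferred from decreased luminescence after adding detection reagent.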
# AMA1-RON2 inh = inhibitors of Plasmodium falciparum AMA1-RON2 interaction; AlphaScreen AMA1-biotinylated RON2 peptide binding; actives 0.2% (n = 360,000); Potency, µM (titrated, usually from 58.2 µM), for inactives: top-dose activity change, negative = inhibition, most hits filed as inhibitors;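 also: potency is read from the fitted curve at half-maximal effect; 0% = vehicle wells and -100% = peptide control; nearly all actives have a fitted effect of over 45% in size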
#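 AMA1 (3D7) with his tag at 25 nM final met compounds first, then biotinylated RON2 peptide at 25 nM; detection used donor plus acceptor beads, 10 µg/mL apiece, read by AlphaScreen after 30 min at room temperature.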
# SARS PLP yeast = blocks SARS-CoV papain-like protease in a yeast assay. S. cerevisiae expressing SARS-CoV PLpro, growth rescue. Potency, µM (series often up to 32.9 µM), for the others: at the highest dose activity, positive = growth rescue, most hits filed as activators. actives 0.19% (n = 330,000). AID 485353; calls by dose curve; also: potency is read from the fitted curve at half-maximal effect; 0% is about no effect; nearly all actives have a fitted effect of over 55% in size
# Numbers without * were called inactive; i = inactive; ? = inconclusive; . = no result shown; + = active, no number; [ ] = remark or other dose. Most compounds without a hit are left out; they make up all but 19% or so of the library. Unless noted, calls follow the shape of the dose curve; as a rule, active = well fitted curve in the direction sought with a large enough effect; inconclusive = small, poorly fitted or top-dose-only effect, or another doubt; inactive = no such curve, though single readings can be large; an effect the other way counts as inactive or inconclusive.
SMILES,Shiga toxin inh,CHX counter,Pf growth 96h,Pf growth 48h,AMA1-RON2 inh,SARS PLP yeast
CC(C(=O)Nc1ccccc1-c1ccccc1)N1CCN(C(=O)c2ccccc2)CC1 (centres undefined),-5,-1,?,?,2%,0%
N#Cc1nc(-c2ccc(OCc3ccccc3Cl)cc2)oc1NCCCn1ccnc1,26*,15*,21%,1.7µM*,.,1%
C=CCn1cc(/C=N\NC(=O)c2cc3c(ccc4ccccc43)o2)c2ccccc21,15,-4,-7%,?,2%,-4%
O=C(NC1(C(F)(F)F)NC(=O)N(c2ccc(F)cc2)C1=O)c1cccs1 (centres undefined),-8,-1,-4%,-4%,-13%,0%
c1ccc(Nc2ccnc(Nc3ccccc3)n2)cc1,100*,53*,-7%,-18%,0%,-2%
CCOC(=O)c1cc(-c2ccncc2)nc2c1c(C)nn2-c1ccccn1,-11,13,13µM*,5.9µM*,75%,0%
C=CCNC(=O)c1oc2ccc(S(=O)(=O)N3CCCCC3)cc2c1C,-4,-1,?,-22%,0%,2%
O=C(CSc1nnc(-c2ccc(O)cc2)o1)NNC(=O)c1ccncc1,2,-3,51%,18%,89%,3%
O=C(CCn1ccc2ccccc21)Nc1ccc(N2CCOCC2)cc1,-13,2,?,13µM*,-22%,0%
Clc1ccc(OCCCc2nc(-c3ccncc3)no2)c(Cl)c1,16,16,24%,44%,17%,-29%
Cc1ccc(/C=C/C(=O)Nc2nccs2)o1,108*,55*,272%,315%,-10%,3%
Cc1nc2ccc(N)cc2s1,-3,-1,13%,9%,-3%,0%
Cc1ccc2nc(-c3cccc(Br)c3)c(Cc3ccccc3C(F)(F)F)n2c1,.,.,.,.,-3%,.
Nc1sc(-c2ccccc2)cc1C(=O)N/N=C/c1ccc(Cl)cc1,34*,9,19%,-14%,7%,-3%
O=C(c1ccccc1)C1CCN(C(=O)Nc2ccccc2)CC1,6,16*,8%,?,3%,-1%
COCCCNc1nc2c([nH]1)c(=O)[nH]c(=O)n2C,-28,-4,0%,11%,14%,1%
CCc1ccc(N=C2NC(=O)/C(=C/c3cc(OC)c(O)c(OC)c3)S2)cc1,-1,-1,-30%,?,1%,-2%
O=C1NC(=O)C(=Cc2ccc(-c3ccc(F)cc3O)o2)C(=O)N1,17,14*,0%,-1%,?,7%
CCCNC(=O)Nc1cc(OC)c(OC)cc1Cc1nccc2cc(OC)c(OC)cc12,1,-4,-3%,8%,24%,-1%
O=C(Nc1cccc(Cl)c1)c1cnn2cccnc12,+,38*,.,317%,-1%,-14%
CC(=O)Nc1ccc(C(=O)c2ccccc2)cc1,34,16*,54%,33%,-7%,-3%
O=C(Nc1ccc(Cl)cc1)C(Cl)C(=O)c1ccccc1 (centres undefined),53,19*,-24%,22%,2%,-17%
CCOc1ccc(C2C(C#N)=C(N)Oc3cc(C)n(CCN4CCOCC4)c(=O)c32)cc1OCC (centres undefined),-5,-4,17%,13%,9%,3%
CCN(CC)CCN1C(=O)C(=O)/C(=C(/O)c2ccc(OC(C)C)cc2)C1c1cccs1 (centres undefined),85*,45*,71%,88%,1%,0%
C/C(=N/Nc1cc(-c2ccccc2)nc(-c2ccccc2)n1)c1ccc(O)cc1,31,23*,?,?,-3%,-61%
SMILES,Shiga toxin inh,CHX counter,Pf growth 96h,Pf growth 48h,AMA1-RON2 inh,SARS PLP yeast
CC(NCc1cc(Br)ccc1OCC(N)=O)C12CC3CC(CC(C3)C1)C2 (centres undefined),.,-1,-7%,?,-4%,12%
O=C(CN1CCC(n2nnc3cc(C(F)(F)F)ccc32)CC1)Nc1ccc2c(c1)OCCO2,91,46*,11%,12µM*,17%,3%
Cc1cc(C)nc(NC(=O)/C=C/c2cccs2)c1,108,19,199%,117%,0%,-14%
c1ccc(Nc2nc(NCc3ccco3)c3ccccc3n2)cc1,33*,16*,?,?,-25%,-1%
CCC(=O)N1CCCC(C(=O)Nc2nc3ccccc3[nH]2)CC1 (centres undefined),.,.,.,.,0%,.
O=C(CN1c2cccc3cccc(c23)S1(=O)=O)Nc1ccccc1Br,.,.,.,.,8%,4%
COCCn1c(C)cc(C(=O)COC(=O)c2ccc[nH]c2=O)c1C,24,2,205%,61%,5%,-16%
CCOC(=O)Cn1c(-c2ccccn2)nc2ccccc21,20,-3,?,6%,19%,-5%
O=S(=O)(Nc1nc2cc3c(cc2nc1Cl)OCCO3)c1ccccc1,-3,-2,16%,15µM*,?,3%
C#CCCC(=O)c1ccccc1/C=[N+](\[O-])c1ccccc1,.,.,?,1.2µM*,5%,5%
Cc1ccc(NCC(=O)c2ccc(C)cc2)cc1,48*,39*,-14%,46%,-3%,17%
CCCNC(=O)CC(NS(=O)(=O)c1ccc(OC)cc1)c1ccco1 (centres undefined),-6,2,40%,19%,1%,-7%
Cc1c(/C=N\NC(=O)c2csc3ccccc23)cnn1C,27*,11,60%,17%,14%,2%
Cc1cccc(CSc2nc3ccncc3n2CC(=O)Nc2cc(C)cc(C)c2)c1,-7,6,8.3µM*,26%,-5%,-9%
O=c1cc(N2CCN(c3ccc(F)cc3)CC2)[nH]c(=O)n1C1CCCCC1,-21,-2,92%,-6%,14%,-11%
CC(=O)Nc1ccc(/C=N/Nc2nc3ccccc3[nH]2)cc1,62*,50*,?,1.9µM*,56%,?
O=C(CCSCc1cccc(Cl)c1)NCCc1ccccc1,-2,8,?,26%,-3%[11.6 µM],-68%
Cn1c(CCC(N)=O)nnc1SCC(=O)Nc1ccccc1C(=O)NC1CC1,.,.,1%,2%,-8%,2%
CCOC(=O)[C@H]1[C@H]2COc3cc(OC)ccc3[C@@H]2N2C(=O)CN(CCc3c[nH]c4ccccc34)C(=O)[C@@]12C,.,.,?,7.4µM*,-5%,?
COc1ccc(-n2ncc3c(N(C)C4CCCCC4)ncnc32)cc1,74*,45*,0%,145%,-3%,-1%
